# Source: PubChem BioAssay AID1159580 (chemical genetic matrix, 2015)
# Several values for one entry are separate records, joined by “and”; a condition that tells them apart may be missing. Identical values can stand only once. In all, about 5,500 compounds went through this assay and about 2,000 (36%) were called active. Inconclusive results (about 18%) are left out. This is one part of the list. A number with no mark means an inactive call. Cut-off read from the data, not from the text of the source: active = normalized growth mostly below about 0.91 (no sharp cut-off); inconclusive = no clear call, values can overlap the other calls; inactive = mostly above about 0.92.
# Assay: chemical genetic growth profiling, strain panel (AID 1159580);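 note: tested at 20 µM; growth read once vehicle control cultures reached saturation at 30 °C; 1 = growth at the plate median or of vehicle wells; lower values mean less growth of the strain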
# Details: S. cerevisiae deletion strains, growth OD
smiles,measurement,setting,value
C[C@H](CCC(=O)O)[C@H]1CCC2C3C(CC[C@@]21C)[C@@]1(C)CC[C@@H](O)C[C@H]1C[C@H]3O (stereo partly drawn),normalized growth,"locus YAL013W, strain DEP1, hits give low values",1.02
same,normalized growth,"locus YAL021C, strain ccr4, hits give low values",1.01
same,normalized growth,"locus YAL026C, strain drs2, hits give low values",0.987
same,normalized growth,"locus YAL030W, strain snc1, hits give low values",1.02
same,normalized growth,"locus YBL061C, strain skt5, hits give low values",1.02
same,normalized growth,"locus YBR009C, strain hhf1, hits give low values",0.973
same,normalized growth,"locus YBR021W, strain FUR4, hits give low values",1.02
same,normalized growth,"locus YBR023C, strain chs3, hits give low values",1.01
same,normalized growth,"locus YBR171W, strain sec66, hits give low values",1
same,normalized growth,"locus YBR229C, strain ROT2, hits give low values",1.02
same,normalized growth,"locus YBR231C, strain swc5, hits give low values",1.03
same,normalized growth,"locus YBR279W, strain paf1, hits give low values",1.01
same,normalized growth,"locus YCL011C, strain gbp2, hits give low values",1
same,normalized growth,"locus YCL016C, strain dcc1, hits give low values",0.982
same,normalized growth,"locus YCL029C, strain bik1, hits give low values",1.05
same,normalized growth,"locus YCL061C, strain MRC1, hits give low values",0.998
same,normalized growth,"locus YCL069W, strain vba3, hits give low values",1.02
same,normalized growth,"locus YCR088W, strain abp1, hits give low values",1.02
same,normalized growth,"locus YDL005C, strain med2, hits give low values",1.01
same,normalized growth,"locus YDL035C, strain GPR1, hits give low values",0.985
same,normalized growth,"locus YDL040C, strain nat1, hits give low values",1.01
same,normalized growth,"locus YDL074C, strain BRE1, hits give low values",1.09
same,normalized growth,"locus YDL101C, strain DUN1, hits give low values",1.02
same,normalized growth,"locus YDL134C, strain PPH21, hits give low values",1
same,normalized growth,"locus YDL185W, strain tfp1, hits give low values",1.07
same,normalized growth,"locus YDL192W, strain arf1, hits give low values",1.05
same,normalized growth,"locus YDR001C, strain nth1, hits give low values",1.02
same,normalized growth,"locus YDR069C, strain doa4, hits give low values",1.01
same,normalized growth,"locus YDR101C, strain arx1, hits give low values",1.04
same,normalized growth,"locus YDR137W, strain rgp1, hits give low values",0.786 (active)
same,normalized growth,"locus YDR159W, strain sac3, hits give low values",1.02
same,normalized growth,"locus YDR162C, strain NBP2, hits give low values",1.02
same,normalized growth,"locus YDR195W, strain ref2",1.13
same,normalized growth,"locus YDR297W, strain sur2, hits give low values",1.02
same,normalized growth,"locus YDR318W, strain mcm21, hits give low values",1.03
same,normalized growth,"locus YDR334W, strain swr1, hits give low values",1.04
same,normalized growth,"locus YDR335W, strain msn5, hits give low values",1.02
same,normalized growth,"locus YDR388W, hits give low values",1.04
same,normalized growth,"locus YDR392W, strain spt3, hits give low values",0.923
same,normalized growth,"locus YDR502C, strain sam2, hits give low values",1.04
same,normalized growth,"locus YEL003W, strain gim4, hits give low values",0.998
same,normalized growth,"locus YEL037C, strain rad23, hits give low values",1.02
same,normalized growth,"locus YEL061C, strain CIN8 (second series), hits give low values",1.02
same,normalized growth,"locus YEL061C, strain CIN8, hits give low values",1.02
same,normalized growth,"locus YER015W, strain faa2, hits give low values",1.05
same,normalized growth,"locus YER016W, strain bim1, hits give low values",1.01
same,normalized growth,"locus YER110C, hits give low values",1.05
same,normalized growth,"locus YER111C, strain swi4, hits give low values",1.02
same,normalized growth,"locus YER155C, strain BEM2 (second series), hits give low values",1.05
same,normalized growth,"locus YER155C, strain BEM2, hits give low values",1.04
same,normalized growth,"locus YER167W, strain BCK2, hits give low values",1.03
same,normalized growth,"locus YFR010W, strain ubp6, hits give low values",1.03
same,normalized growth,"locus YGL078C, strain dbp3, hits give low values",0.953
same,normalized growth,"locus YGL086W, strain mad1, hits give low values",1.03
same,normalized growth,"locus YGL167C, strain pmr1, hits give low values",1.02
same,normalized growth,"locus YGL173C, strain kem1, hits give low values",0.969
same,normalized growth,"locus YGL227W, strain vid30, hits give low values",1.02
same,normalized growth,"locus YGL240W, strain doc1, hits give low values",1.02
same,normalized growth,"locus YGL248W, strain PDE1, hits give low values",1.01
same,normalized growth,"locus YGL253W, strain hxk2, hits give low values",1.01
same,normalized growth,"locus YGR078C, strain PAC10, hits give low values",1.03
same,normalized growth,"locus YGR135W, strain pre9, hits give low values",1.02
same,normalized growth,"locus YGR252W, strain gcn5, hits give low values",0.929
same,normalized growth,"locus YHR013C, strain ard1, hits give low values",1.06
same,normalized growth,"locus YHR027C, strain rpn1, hits give low values",1.01
same,normalized growth,"locus YHR030C, strain SLT2, hits give low values",1.05 and 0.889
same,normalized growth,"locus YHR079C, strain IRE1 (second series), hits give low values",1.05
same,normalized growth,"locus YHR079C, strain IRE1, hits give low values",0.87
same,normalized growth,"locus YHR094C, strain hxt1, hits give low values",1.05
same,normalized growth,"locus YHR129C, strain ARP1, hits give low values",1.03
same,normalized growth,"locus YHR142W, strain chs7, hits give low values",0.993
same,normalized growth,"locus YHR200W, strain rpn10, hits give low values",1.06
same,normalized growth,"locus YIL066C, strain RNR3, hits give low values",1.03
same,normalized growth,"locus YIL073C, strain SPO22, hits give low values",1.12
same,normalized growth,"locus YIL125W, strain kgd1, hits give low values",1.05
same,normalized growth,"locus YIR030C, strain dcg1, hits give low values",1.05
same,normalized growth,"locus YJL092W, strain hpr5, hits give low values",1.03
same,normalized growth,"locus YJL095W, strain BCK1 (second series), hits give low values",1.02
same,normalized growth,"locus YJL095W, strain BCK1, hits give low values",1.04 and 0.89
same,normalized growth,"locus YJL115W, strain asf1, hits give low values",1.03
same,normalized growth,"locus YJL129C, strain trk1, hits give low values",1.03
same,normalized growth,"locus YJL134W, strain LCB3, hits give low values",1.03
same,normalized growth,"locus YJL154C, strain vps35, hits give low values",1.03
same,normalized growth,"locus YJL164C, strain tpk1, hits give low values",0.992
same,normalized growth,"locus YJL166W, strain qcr8, hits give low values",0.979
same,normalized growth,"locus YJL168C, strain set2, hits give low values",1.05
same,normalized growth,"locus YJL187C, strain SWE1 (second series), hits give low values",1
same,normalized growth,"locus YJL187C, strain SWE1, hits give low values",1.02
